Screening data (PubChem BioAssay)
tim23-1 inh – growth inhibitors of tim23-1 mutant yeast, primary screen, luminescence, uHTS; hit rate 1.3% among 330,000; S. cerevisiae tim23-1 growth, BacTiter-Glo luminescence, 24 h; inhibition, % at 20 µM; AID 463212, 2010;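 active = growth inhibition of the mutant yeast at or above 50%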;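 note: temperature-sensitive mutant grown at 25 °C; plate controls were DMSO-treated mutant yeast for no effect and medium wells lacking yeast for full effect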
TIM10 inh – growth inhibitors of isogenic TIM10 control yeast, primary screen, counter-screen for tim10-1 yeast inhibitor project, luminescence, uHTS; AID 463195, 2010; inhibition, % at 10 µM; hit rate 1.4% among 330,000; S. cerevisiae TIM10 strain growth, BacTiter-Glo luminescence, 24 h;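 active = inhibition of 40% or more at the single tested concentration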;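 note: wild-type TIM10 isogenic control strain grown at permissive 25 °C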
V-ATPase pHluor – regulators of yeast V-ATPase proton pumping, primary screen, pHLuorin cytosolic pH fluorescence; S. cerevisiae; response, % at 10 µM; hit rate 0.37% among 350,000; AID 504577, 2011; in the data active = response mostly above about 7.3%, no sharp cut-off; inactive = mostly below about 5.4%; note: actives read high
SKKanGAS inh – S. pyogenes SKKanGAS growth inhibitors in kanamycin, primary screen, streptokinase expression inhibitor project, SKKanGAS strain, BacTiter-Glo luminescence. 6 h. inhibition, % at 7.5 µM. hit rate 1.3% among 300,000;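 active = mean replicate score, as percent of positive control median, at least 50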;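 note: strain carries kanamycin resistance gene driven by streptokinase promoter and grows in 40 µg/ml kanamycin; loss of luminescence reflects streptokinase promoter inhibition or plain growth inhibition; 0% = median of DMSO wells and 100% = positive control at its reference dose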
PfHsp90 yeast 2 – growth inhibition of PfHsp90-expressing yeast, primary screen, antimalarial PfHsp90 inhibitor project, S. cerevisiae, BacTiter-Glo luminescence, single point, set 2 | inhibition, % at 9.4 µM | BacTiter-Glo ATP, 48 h; yeast lacking PDR1 and PDR3 efflux regulators | AID 504621, 2011 | hit rate 0.32% among 310,000;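 active = every replicate shows inhibition above about 80%, whatever the replicate mean, limit read from the data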;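 note: 0% = DMSO neutral controls and 100% = 20 µM radicicol positive controls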
tim10-1 inh – growth inhibitors of tim10-1 mutant yeast, primary screen, luminescence, uHTS | S. cerevisiae tim10-1 ts strain growth, BacTiter-Glo, 24 h | inhibition, % at 20 µM | hit rate 2.2% among 330,000 | AID 463190, 2010;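 active = inhibition of at least 40%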;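 note: mutant grown at 25 °C; 0% = DMSO wells with yeast and 100% = wells holding no yeast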
Starred values were filed as active, the others as inactive; i = inactive; x = no result given. Only some compounds are listed: those with a hit (about 4.6% of all), similar ones and a draw of the others.

SMILES	tim23-1 inh	TIM10 inh	V-ATPase pHluor	SKKanGAS inh	PfHsp90 yeast 2	tim10-1 inh
Cc1[nH]c2ccccc2c1C(c1ccccn1)c1c(C)[nH]c2ccccc12	2.2	6.4	-1.9	71.6*	-11.5	13.8
O=C(OCC(=O)N1CCc2ccccc21)c1c2c(nc3ccccc13)CCCC2	33.9	39.6	-0.1	20.7	18.6	38.7
CC(C)Nc1cc(C(C)(C)C)nc2c(-c3ccccc3)cnn12	9.3	-8.2	2.5	88.7*	14.9	-10.2
Cc1ccc(C(=O)NC(=S)NNC(=O)COc2ccccc2C)cc1	-9.8	-5.9	-3.8	117.9*	x	7.0
Cc1ccc(OCCn2c(=S)[nH]c3ccccc32)c(C(C)C)c1	39.0	37.9	0.8	101.4*	19.2	13.9
CC(C)NC(=O)Nc1cccc2c1O[C@H](CN(C)C(=O)NC(C)C)[C@@H](C)CN([C@H](C)CO)C2=O	2.1	1.9	0.3	x	14.1	-13.5
CC(C)c1ccc(-n2cccc2/C=C2/C(=N)N3C=CSC3=NC2=O)cc1	-6.9	11.7	0.7	94.1*	-8.8	32.2
O=C(c1cc(-c2ccccc2)n[nH]1)N1CCc2c([nH]c3ccccc23)C1c1ccccn1 (stereo not drawn)	27.0	21.9	4.5	74.8*	13.2	36.6
Cc1c(Cl)cccc1-n1cnc(=O)c2ccccc21	14.6	13.7	13.0*	0.5	10.0	12.4
Cc1ccc(C(=O)c2c(C)oc3c2C(=O)C(=O)c2ccccc2-3)cc1	37.6	23.2	1.2	92.5*	x	22.1
O=C(OCc1cn([C@H]2C[C@H](c3ccc(Cl)cc3)N(C(=O)C3CCCCC3)C[C@@H]2O)nn1)c1ccccc1	x	x	1.1	x	x	x
O=S(=O)(/C=C/c1ccccc1)NC1CCCCCCC1	28.6	-45.7	2.8	0.3	88.4*	-6.9
Cn1nnnc1SCC(=O)Nc1nc(-c2ccccc2)c(-c2ccccc2)o1	13.0	11.1	2.7	59.1*	-2.6	16.9
CC(C)(C)C(=O)C(CO)(Oc1ccc(Cl)cc1)n1cncn1 (stereo not drawn)	i	-96.0	-1.1	4.3	88.9*	-96.9
Cc1cc(C)cc(CSc2ccc(S(=O)(=O)N3CCCC3)cn2)c1	1.3	-14.3	0.7	x	21.7	-11.5
O=C(NCCc1ccc(O)c(O)c1)C1COc2ccccc2O1 (stereo not drawn)	16.5	-4.6	-1.0	3.1	8.7	16.0
CCCCCCC(=O)N(O)C1CC(=O)N(c2ccc(Cl)cc2)C1=O (stereo not drawn)	36.5	12.1	1.3	3.7	110.3*	23.6
Cn1c(=S)[nH]c2sc3c(c2c1=O)CCC(C(C)(C)C)C3 (stereo not drawn)	17.7	4.9	-4.6	78.6*	-10.2	32.4
O=C1N/C(=N\N=C\c2cccnc2)SC1Cc1ccc(SC(F)F)cc1 (stereo not drawn)	14.1	26.3	-4.9	92.9*	17.7	22.7
COc1cc(OC)cc(-c2nnc(NC(=O)c3ccc4c(c3)OCCO4)o2)c1	-10.8	-8.6	0.1	108.9*	-53.1	26.8
O=C(c1ccc2c(=O)n(C3CCCC3)c(=S)[nH]c2c1)N1CCc2ccccc21	20.7	25.1	-0.1	25.1	109.0*	8.3
COc1cc(/C=C/C(=O)OC2CC3CCC2(C)C3(C)C)ccc1O (stereo not drawn)	17.9	-1.5	-0.3	60.7*	-1.2	19.7
CSc1nc(Oc2ccc3ccccc3c2)c2sccc2n1	8.2	-2.6	-1.0	54.4*	3.7	7.2
CC(=O)Nc1ccc(C(=S)NCCCO)cc1	-5.8	7.2	-1.7	4.0	-21.3	5.1
O=c1[nH][nH]c(=O)c(Cl)c1Cl	x	x	1.1	x	x	x
SMILES	tim23-1 inh	TIM10 inh	V-ATPase pHluor	SKKanGAS inh	PfHsp90 yeast 2	tim10-1 inh
Cc1c(C(=O)N(Cc2ccccc2)Cc2cccs2)cnn1-c1ccc(Cl)cc1	7.3	-1.7	-3.8	25.4	104.6*	18.4
COc1ccc(CN2CCN(c3nc4ccccc4s3)CC2)cc1	24.8	27.0	-2.9	-3.3	1.8	15.0
Cc1csc(NC(=O)c2c(O)c3c(n(CC(C)C)c2=O)CCCC3)n1	18.5	16.2	-7.1	61.1*	17.5	12.4
COc1cc(OC)cc(-c2nn[nH]n2)c1	-1.8	11.0	0.1	-3.5	15.0	-0.7
Cc1cccc(N2CCN(C(=O)C34CC5CC(CC(C5)C3)C4)CC2)c1C	8.6	30.9	3.2	83.3*	-13.7	27.5
NNC(=O)c1cc(-c2cccs2)nc2ccccc12	34.1	14.8	-102.5	1.7	15.2	21.6
COc1cc(/C=C2\N=C(c3c(-c4ccccc4)noc3C)OC2=O)ccc1OC(C)=O	28.7	38.9	-3.3	11.1	-22.6	34.9
NS(=O)(=O)c1ccc(N2C(=O)CCCC2=O)cc1	x	x	1.6	x	x	x
CCn1c(-c2cccnc2Cl)nc2cc(Cl)c(Cl)cc21	27.9	-4.6	-0.4	0.6	5.1	23.3
COc1ccc2[nH]c(=O)c3c(c2c1)OC(C)(C)C=C3	1.1	2.3	-1.5	-2.6	x	17.3
O=C(O)c1cccc2c1C(=O)c1ccccc1-2	12.4	11.4	3.1	-4.1	-6.7	8.3
CC1=CC(C)(C)N2C(=O)C(=Nc3ccc(O)cc3)c3cccc1c32	40.3	4.1	-0.8	7.0	1.8	7.7
CCCCN(CCCC)S(=O)(=O)c1ccc(C(=O)Nc2nnc(COC)o2)cc1	19.6	3.9	-0.1	91.7*	-13.0	20.6
COc1cccc(-c2nnc(NC(C)=O)o2)c1	9.5	-5.7	-3.9	3.8	-1.2	12.0
COc1ccc(CCNC(=O)C(=O)NCC2CCCN2S(=O)(=O)c2ccccc2)cc1OC (stereo not drawn)	-10.3	10.5	1.2	3.4	x	2.3
COC(=O)C[C@@H]1C[C@@H]2c3cc(NC(=O)Cc4ccncc4)ccc3O[C@@H]2[C@@H](CO)O1	x	x	0.2	x	x	x
O=c1c2ccccc2[nH]c(=S)n1CCCN1CCN(c2ccccc2F)CC1	20.7	4.9	0.7	1.8	-26.1	31.1
CCOC(=O)NC(NC(=S)Nc1ccc(OCC)cc1)C(Cl)(Cl)Cl (stereo not drawn)	-22.3	-10.3	4.4	2.2	8.4	3.9
CS(=O)(=O)N(CC(=O)NCCSC1CCCCC1)c1ccc2c(c1)OCO2	16.9	5.0	23.6*	-16.2	5.6	4.2
CN(C)S(=O)(=O)Oc1ccc(C(=O)Nc2cccc(C(F)(F)F)c2)cc1	6.3	12.8	3.7	-8.6	15.3	23.6
